CHT inh: inhibits the human high affinity choline transporter; Q9GZV3; CHT-expressing cells, membrane potential dye, choline response; stronger effect = lower value; 0.86% of 310,000 active; B-score at 10 µM; AID 488975;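 active means B-score over 3 SD under the library average, and starting fluorescence ratio not unusually high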;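 further: choline stimulus applied at its EC90 after an EC20 pre-addition; B-score computed on integrated fluorescence ratio after choline addition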
TMEM16A act: activates or potentiates the mouse TMEM16A chloride channel. HEK293 TMEM16A/YFP-H148Q/I152L, iodide quench fluorescence; stronger effect = lower value. B-score at 10 µM. Q8BHY3. 0.3% of 340,000 active;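 active means fluorescence-ratio B-score plate-corrected deviation score at least 3 library SD below zero, with starting fluorescence score within 5 deviations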;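 further: channel opened by trigger with iodide after compound preincubation; score built on the fluorescence ratio of max minus min over baseline; more negative score means more quench and so TMEM16A activation or potentiation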
ANO1 block: blocks the mouse calcium-activated chloride channel TMEM16A. 1.2% of 310,000 active. normalized B-score (activity score, 25-100; higher = stronger inhibition) at 10 µM. AID 588511. HEK293 TMEM16A/YFP iodide influx fluorescence, ionomycin. Q8BHY3;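 active means ratio plate-corrected score three or more library SD toward inhibition, starting fluorescence score within five deviations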;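 further: score derived from kinetic fluorescence span divided by baseline fluorescence per well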
HDAC3 inh: blocks human histone deacetylase 3 | recombinant HDAC3, fluorogenic peptide/trypsin coupled, fluorescence | inhibition, % at 8.3 µM | 0.15% of 320,000 active | O15379 | AID 2718; in the data active means inhibition above about 26%, passing the limit was not always enough
PHOSPHO1 block: blocks human PHOSPHO1 phosphatase activity. inhibition, % at 13.3 µM. recombinant PHOSPHO1, absorbance phosphatase assay. Q8TCT1. 1.1% of 290,000 active; in the data active means inhibition above about 60%
Target sequence (Q8TCT1 whole entry, looked up): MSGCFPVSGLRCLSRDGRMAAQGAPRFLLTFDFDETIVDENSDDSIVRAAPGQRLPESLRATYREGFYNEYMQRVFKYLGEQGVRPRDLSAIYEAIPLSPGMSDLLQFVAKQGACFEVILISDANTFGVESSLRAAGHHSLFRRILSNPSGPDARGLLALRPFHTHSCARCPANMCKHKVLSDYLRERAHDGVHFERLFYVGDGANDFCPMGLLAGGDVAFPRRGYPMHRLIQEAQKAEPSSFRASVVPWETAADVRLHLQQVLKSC
CHT allo act: allosterically activates the human high affinity choline transporter. CHT-expressing cells, membrane potential dye, choline EC20; stronger effect = higher value; LV-AA mutant CHT in HEK293 cells. B-score at 10 µM. 0.49% of 310,000 active;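 active means initial fluorescence not abnormally high and integrated response B-score, plate-corrected, over 3 SD above library mean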
TMEM16A reconf: reconfirmed blocker of mouse TMEM16A calcium-activated chloride channel; 39% of 2,300 active; AID 652189; shares compounds with ANO1 block; HEK293 TMEM16A/YFP-H148Q, iodide quench fluorescence; ionomycin added to raise cell calcium; inhibition, % at 10 µM;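 active means mean duplicate percent inhibition, scaled so buffer wells are 0 and the reference blocker 100, over three buffer SD above buffer mean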
HEK293 Ca mobil: calcium mobilization counter-screen hit for TMEM16A inhibitor series. shares compounds with ANO1 block. TMEM16A/YFP HEK293, Fluo4 calcium mobilization. calcium response (% of ionomycin), % at 10 µM. 2% of 2,300 active. AID 652231;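 active means duplicate-averaged calcium signal over 20% of the ionomycin maximum, relative to buffer baseline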;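 further: each well's signal is peak minus trough fluorescence divided by its pre-addition baseline; 0% = buffer wells and 100% = ionomycin wells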
YFP-HEK293 quench: acts in parental YFP-HEK293 cells lacking TMEM16A, counter-screen; iodide YFP quench, ionomycin; 2,300 tested, under 10 active; YFP ratio F(max-min)/F0 at 10 µM; shares compounds with ANO1 block; AID 652233;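 active means yellow fluorescent protein signal ratio exceeding the buffer control mean by over 5 SD of those controls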;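 further: ratio is mean of duplicate wells from kinetic YFP trace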
ClC-1 inh: blocks the rat ClC-1 voltage-dependent chloride channel; ratio percent, % at 10 µM; shares compounds with ANO1 block; AID 652236; CHO ClC-1-YFP, iodide influx fluorescence quench; iodide control reads 0, buffer control 100; 2,300 tested, under 10 active;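 active means duplicate-mean ratio percent above the mean of iodide-only control wells, which defines zero, plus 5 of their SD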;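 further: higher percent means stronger block of ClC-1 iodide influx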
An asterisk follows results filed as active; i = inactive; . = no result shown. An excerpt weighted towards active compounds, which were near 3.2% of everything screened.

SMILES | CHT inh | TMEM16A act | ANO1 block | HDAC3 inh | PHOSPHO1 block | CHT allo act | TMEM16A reconf | HEK293 Ca mobil | YFP-HEK293 quench | ClC-1 inh
COC(=O)c1sccc1NC(=O)c1c(Cl)cnn1C | i | i | i | 6 | 43 | i | . | . | . | .
Cc1c(Cl)c([N+](=O)[O-])nn1CCCC(=O)O | i | i | i | 2 | 11 | i | . | . | . | .
CCOC(=O)c1ccc(-n2[nH]c(-c3ccccc3)cc2=O)cc1 | i | i | 100* | 5 | 11 | i | i | i | -0.89 | -4
O=C(NCc1ccccc1C(F)(F)F)C1CC(O)CN1C(=O)Nc1ccccc1 (centres undefined) | i | i | i | -14 | 30 | i | i | i | -0.85 | -8
Cc1ccc(Nc2nc(COC(=O)C3CC3)cs2)cc1 | i | i | 100* | 3 | 41 | i | 21%* | i | -0.83 | -8
C#CC[N+]1(CC#Cc2ccccc2)CCOCC1 | i | i | i | 1 | 10 | i | . | . | . | .
O=C(Nc1cccc(C(F)(F)F)c1)c1ccc(Cn2cc(Br)cn2)o1 | i | i | 100* | 11 | 4 | i | 49%* | i | -1.1 | -12
Cc1ccc(C)c(S(=O)(=O)C(C#N)c2nc3ccccc3nc2N2CCOCC2)c1 (centres undefined) | i | i | 25* | -13 | -23 | i | 22%* | i | -0.89 | -14
COc1cccc(NC(=O)c2ccccc2F)c1 | i | i | i | 2 | . | i | . | . | . | .
CC(C)(C)c1cccc(Cn2nnc3ccccc32)c1O | i | i | 100* | 9 | . | i | 24%* | i | -1 | -25
O=c1c(C/C=C/c2ccccc2)c(O)ccn1Cc1ccc(Cl)cc1Cl | i | i | 100* | -3 | 23 | i | i | i | -0.78 | -18
CC(NCCc1ccc(O)cc1)C(O)c1ccc(O)cc1 (centres undefined) | i | i | 100* | -1 | 4 | i | i | i | -0.92 | -10
CCCc1cc(C(=O)NCc2ccccc2)no1 | i | i | 100* | 2 | -26 | i | i | i | -1.2 | -8
Cc1cc(C(F)(F)F)nn1Cc1n[nH]c(=S)n1Cc1ccccc1 | i | i | i | 3 | -13 | i | . | . | . | .
CC(NC(=O)c1cccc(OC2CCN(C3CCN(C)CC3)CC2)c1)c1ccccc1 (centres undefined) | i | i | i | 7 | 7 | i | . | . | . | .
CC(=O)OCc1c(C(F)(F)F)nn(C)c1Oc1cccc(C(F)(F)F)c1 | i | i | i | -3 | -10 | i | . | . | . | .
O=C(CSc1nc2ccc([N+](=O)[O-])cc2[nH]1)NC1CCCCC1 | i | i | 25* | 5 | -5 | i | i | i | -0.98 | -8
N#Cc1c(N)oc(-c2ccccc2)c1-c1ccccc1 | i | i | i | 1 | 10 | i | . | . | . | .
CCOC(=O)CCCCCC(=O)Nc1ccc2c(c1)C(=O)N([C@H](C)CO)C[C@H](C)[C@@H](CN(C)C(=O)Nc1ccc(OC)cc1)O2 | . | i | . | 1 | . | . | . | . | . | .
COc1ccc(C(=O)NCCSCc2cccc(Cl)c2)cc1OC | i | i | i | -9 | 15 | i | . | . | . | .
COc1ccc(-n2cc(-c3ccc(C)cc3)[n+]3c2SCC3)cc1 | i | i | i | -2 | 2 | i | . | . | . | .
COc1ccc(OC)c(-c2cc(C3CCN(c4cc(Cl)nc(N)n4)CC3)[nH]n2)c1 | i | i | 100* | -2 | 32 | i | i | i | -1.2 | -20

High-throughput results: PubChem, several laboratories
